# Calls of active or inactive are those of the source. How the source made its calls: active means hit-call score of the fitted dose curve at least 0.9, where 1 is the maximum; inactive means score below 0.9.
# Read-out: solute carrier (SLCO1B1), SLCO1B1 (gene 10599)
# Assay: LTEA_HepaRG_SLCO1B1: Life Technologies and Expression Analysis (LTEA) Assay for solute carrier (SLCO1B1) using HepaRG (AID 2283530)
# Details: mRNA level, 48 h; actives raise or lower the signal
# Procedure: LTEA_HepaRG is a cell based, multiplexed-readout assay that uses HepaRG, a human liver cell line, with measurements taken at 48 hours after chemical dosing on a 96-well plate.LTEA_HepaRG_SLCO1B1 is one of 102 assay component(s) measured in the LTEA HepaRG cell culture assay. It is a marker of NR mediated transport.Data from the assay component LTEA_HepaRG_SLCO1B1 was analyzed into 1 endpoint. This assay endpoint, LTEA_HepaRG_SLCO1B1, was analyzed with bidirectional fitting relative to DMSO as the negative control and baseline of activity. Using a type of inducible reporter, measures of mRNA induction for gain or loss-of-signal activity can be used to understand regulation of transcription factor activity. To generalize the intended target to other relatable targets, this assay endpoint is annotated to the transporter intended target family, where the subfamily is organic anion transporter.
# A total of 1060 chemcials from the ToxCast library were tested in eight-point concentration-response experiments. Cell culture and cytotoxicity assays were conducted at Thermo Fisher Scientific's Custom Services facility (Madison, WI). A single lot of human HepaRG cells (Thermo Fisher Scientific, Frederick, MD) was used for the cell culture experiments. 96-well format collagen type I coated plates of human HepaRG cells were prepared using established methods. Briefly, cryopreserved HepaRG cells were thawed, plated at a density of approximately 100,000 cells/well in HepaRG Thaw, Plate, and General Purpose media (HPRG770, Thermo Fisher Scientific), and incubated for 48 hours. 0.5% DMSO was selected as vehicle control to balance the requisite need of DMSO in HepaRG cultures to maintain differentiation (for example, baseline metabolism, proportions of hepatocytes vs. cholangiocytes), while enabling further hepatic receptor pathway activation (for example, PXR and CAR) in response to chemical exposure. 48 hours after plating, the culture medium was replaced with HepaRG Serum-Free Incudtion Media. Cells were exposed to each test chemical in duplicate and maintained in CO2 incubators for another 48 hours. Chemical plates were thawed to room temperature and 200x concentrations of treatment groups were prepared. 8-point conentration-reponse curves were made with the highest exposure at 100 uM, followed by half-log dilutions, all in 0.5% DMSO. Each test plate contained variouse controls, induction positive controls (1mM phenobarbital), cytotoxicity positive controls ([…] aflatoxin B1), vehicle controls (0.5% DMSO), and total lysis controls (0.5% DMSO). Cell morphology images were taken using an Essen IncuCyte FLR automated microscope, with six 96-well plates imaged in about 24 minutes. Images were captured and exported and JPEG files. Spent culture media was transfered to black-well plates for the LDH assay, and remaining media was sorted at -80 C for later use. Cells were treated with RLT buffer and frozen until shipped for gene expression analysis. Total RNA was isolated from the cell suspension in 75 uL of Buffer RLT (Qiagen, Germantown, MD 20874) by Quintiles/Expression Analysis (Durham, NC) using a custom isolation procedure. Total RNA from each plate well was transferred to a preamplification plate. Fluidigm's 96.96 Dynamic ArrayTM (Fluidigm, Amsterdam, the Netherlands) technology was used for gene expression analyses by quantitative reverse transcription polymerase chain reaction (qRT-PCR, performed by Quintiles/Expression Analysis, Durham, NC)89. Standard TaqManTM Assays (Applied Biosystems/ThermoFisher Scientific, Foster City, CA) were used to assess the expression of 93 genes selected based on their selectivity and sensitivity to important hepatic receptors known to be modulated by environmental chemicals; importance in human hepatocyte functionality; and hepatotoxicity. […]
Compound,outcome,AC50
CC(C)OC(=O)C(C)(C)Oc1ccc(C(=O)c2ccc(Cl)cc2)cc1,inactive,–
O=C1OC(c2ccc(O)cc2)(c2ccc(O)cc2)c2ccccc21,–,73.2 µM (active)
CCCCCCCC(=O)OC,inactive,–
COC(=O)CCCC(=O)OC,inactive,–
CC(C)COC(=O)CCCCC(=O)OCC(C)C,inactive,–
NC1CCCCC1,inactive,–
CCN(CC)CCOc1ccc(C(=C(Cl)c2ccccc2)c2ccccc2)cc1,–,13.3 µM (active)
O=C(O)c1[nH]n(-c2ccc(S(=O)(=O)O)cc2)c(=O)c1N=Nc1ccc(S(=O)(=O)O)cc1,inactive,–
C=CCc1ccc(OC)c(OC)c1,–,0.315 µM (active)
Cc1ccc(C(C)(C)C)c(O)c1,inactive,–
O=C(O)CN(CC(=O)O)CC(=O)O,inactive,–
C#CC(O)C(CC)CCCC (stereo not given),inactive,–
Cc1cc(SC2=C(O)C[C@@](CCc3ccc(N)cc3)(C(C)C)OC2=O)c(C(C)(C)C)cc1CO,inactive,–
CCCCCCC(CCCCCCCCCCC(=O)OCC(COC(C)=O)OC(C)=O)OC(C)=O (stereo not given),inactive,–
CCCCCCCCCC[N+](C)(C)[O-],inactive,–
N[C@@H](Cc1c[nH]c2ccccc12)C(=O)O,inactive,–
Cc1cn([C@H]2C=C[C@@H](CO)O2)c(=O)[nH]c1=O,inactive,–
C/C=C/C=C/C(=O)O,inactive,–
CC(COCC(C)OC(=O)c1ccccc1)OC(=O)c1ccccc1 (stereo not given),inactive,–
O=Cc1ccccc1C=O,inactive,–

Compound,outcome,AC50
CN(C)C(=O)NC1(c2ccccc2)CCN(CC[C@@]2(c3ccc(F)c(F)c3)CN(C(=O)c3ccccc3)CCO2)CC1,inactive,–
CC(=O)OCC(COC(C)=O)OC(C)=O,inactive,–
Nc1nc(Cl)nc2c1ncn2[C@H]1C[C@H](O)[C@@H](CO)O1,–,0.999 µM (active)
OCC(CO)n1cnc(-c2ccc(F)cc2)c1-c1ccnc(Oc2ccccc2)n1,inactive,–
CSc1ccc(Oc2ccc(S(N)(=O)=O)cc2CN(C)C)cc1C,inactive,–
S=c1[nH]c2ccccc2s1,inactive,–
CS(=O)(=O)c1ccc([C@@H](C[C@H]2CCC(=O)C2)C(=O)Nc2cnccn2)cc1Cl,–,1.01 µM (active)
CCCCCCCCCCCCCCCCO,inactive,–
Cn1cnc2c1c(=O)[nH]c(=O)n2C,inactive,–
CCCC(=O)O,inactive,–
CC(C)c1cccc(C(C)C)c1,inactive,–
CC(=O)O[C@]1(C(C)=O)CC[C@H]2[C@@H]3C=C(Cl)C4=CC(=O)[C@@H]5C[C@@H]5[C@]4(C)[C@H]3CC[C@@]21C,–,76.8 µM (active)
Oc1ccccc1O,inactive,–
CCCCOC(=O)CCCCC(=O)OCCCC,inactive,–
NCCOCCOCCN,inactive,–
CO[C@@H]1COCC[C@@H]1N[C@@H]1CC[C@@](C(=O)N2CCc3ncc(C(F)(F)F)cc3C2)(C(C)C)C1,inactive,–
O=C1NC(=O)C(c2ccccc2)(c2ccccc2)N1,inactive,–
Nc1nc(=S)c2[nH]cnc2[nH]1,–,11.4 µM (active)
CCCCC(CC)COP(=O)(OCC(CC)CCCC)OCC(CC)CCCC (stereo not given),inactive,–
COc1ccc(OC(F)(F)F)cc1CN[C@H]1CCCN[C@H]1c1ccccc1,inactive,–
